Reference: publication PMC4336329 (PLoS ONE, 2015)
The whole screen tested about 310,000 compounds, of which about 14,000 (4.5%) showed an effect of 50% or more. The effect is printed as a negative number. The full list was thinned out, with strong results kept by preference.

Target: human ether-à-go-go-related gene (hERG) potassium channel (human, UniProt Q12809)
Assay: primary screen, population patch clamp on CHO cells stably expressing hERG; higher = less effect of the substance
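Further: peak tail current of the secondary pulse compared with the same well before compound.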

Chain of human ether-à-go-go-related gene (hERG) potassium channel (Q12809 whole entry, looked up): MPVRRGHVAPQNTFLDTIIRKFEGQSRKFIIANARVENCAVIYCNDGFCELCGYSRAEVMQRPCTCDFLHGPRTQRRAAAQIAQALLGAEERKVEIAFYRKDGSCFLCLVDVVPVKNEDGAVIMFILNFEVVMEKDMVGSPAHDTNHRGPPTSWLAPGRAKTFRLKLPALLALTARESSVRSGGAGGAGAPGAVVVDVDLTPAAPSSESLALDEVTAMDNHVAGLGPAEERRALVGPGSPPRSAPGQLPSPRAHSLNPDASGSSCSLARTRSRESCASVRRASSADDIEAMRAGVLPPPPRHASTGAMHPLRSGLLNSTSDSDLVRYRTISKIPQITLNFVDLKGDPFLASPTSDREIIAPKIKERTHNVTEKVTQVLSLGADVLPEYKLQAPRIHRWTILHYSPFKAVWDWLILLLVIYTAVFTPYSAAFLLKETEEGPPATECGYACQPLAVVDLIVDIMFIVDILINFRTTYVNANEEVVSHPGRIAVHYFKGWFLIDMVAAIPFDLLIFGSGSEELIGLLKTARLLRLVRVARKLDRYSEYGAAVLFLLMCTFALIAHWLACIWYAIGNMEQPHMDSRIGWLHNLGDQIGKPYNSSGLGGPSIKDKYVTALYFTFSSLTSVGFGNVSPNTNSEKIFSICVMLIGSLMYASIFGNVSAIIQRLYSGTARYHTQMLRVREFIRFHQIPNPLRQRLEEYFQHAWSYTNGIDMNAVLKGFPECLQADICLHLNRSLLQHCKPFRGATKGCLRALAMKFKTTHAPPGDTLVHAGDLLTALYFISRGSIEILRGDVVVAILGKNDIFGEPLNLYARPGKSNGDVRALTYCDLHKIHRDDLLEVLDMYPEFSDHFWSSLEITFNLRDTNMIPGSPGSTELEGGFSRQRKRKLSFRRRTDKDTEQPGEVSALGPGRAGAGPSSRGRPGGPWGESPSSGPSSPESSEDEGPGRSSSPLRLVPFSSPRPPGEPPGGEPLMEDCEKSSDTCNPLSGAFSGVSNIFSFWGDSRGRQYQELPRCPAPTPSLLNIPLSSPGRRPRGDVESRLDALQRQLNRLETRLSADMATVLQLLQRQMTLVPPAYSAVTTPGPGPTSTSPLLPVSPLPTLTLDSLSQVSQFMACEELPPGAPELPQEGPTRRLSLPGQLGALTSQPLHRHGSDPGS

| Structure (SMILES) | hERG current change (%, negative = inhibition) at 10uM |
| --- | --- |
| CC(=O)c1c(C)[nH]c(C(=O)N2c3ccccc3CC2C)c1C (centres unmarked) | 5.33% |
| CC1(C)CC(CCN)(Cc2ccccc2Cl)CCO1 (centres unmarked) | -1.1% |
| CCN1CCN(c2ccc(S(=O)(=O)N3CCCCC3)cc2NC(=O)c2ccc(F)cc2)CC1 | -56.5% |
| O=C(CN1C(=O)COc2ccccc21)NCCCN1CCN(Cc2ccccc2)CC1 | -11.7% |
| Cc1ccc2nc(COc3ccc(N(C)S(=O)(=O)c4ccccc4)cc3)cc(=O)n2c1 | -56% |
| COc1ccc(N2CCN(C(C)C(=O)N(C)Cc3ccccc3)CC2)cc1 (centres unmarked) | -17.3% |
| O=C(CN1C(=O)C2(OCCO2)c2ccccc21)c1ccc(F)cc1 | 2.09% |
| CCCCOc1ccc(OCCCN2CCOCC2)cc1.Cl | -23.1% |
| N#Cc1ccc(N2CCOCC2)c([N+](=O)[O-])c1 | -21.7% |
| CCCCn1nc(C(=O)NCC(=O)Nc2c(C)cccc2C)c2ccccc2c1=O | -68.9% |
| O=C(CSc1ccccc1C(=O)O)NC1CCCCCCC1 | 17.6% |
| O=C1CC(N2CCC(n3c(=O)[nH]c4ccccc43)CC2)C(=O)N1Cc1ccccc1 (centres unmarked) | -21.4% |
| Cc1cc(-c2ccccc2)nc(SCc2ccc(C(=O)O)o2)n1 | -3.89% |
| O=C1CC(N2CCN(c3ccc(F)cc3)CC2)C(=O)N1Cc1ccccc1 (centres unmarked) | -17.6% |
| Cc1ccc(NC(=O)CN2CCC(C(=O)c3ccc(F)cc3)CC2)cc1 | -72.5% |
| Fc1ccc(N2CCN(c3cnc4ccccc4n3)CC2)cc1 | 6.24% |
| O=C(CCn1c(=O)oc2ccccc21)N1CCN(c2ccccc2F)CC1 | -23.8% |
| CCOC(=O)C1=C(COC(=O)c2cccs2)NC(=O)NC1C (centres unmarked) | 6.08% |
| Cc1cc(Cl)c(OCCOCCN2CCCC(C)C2)c(Br)c1.O=C(O)C(=O)O (centres unmarked) | -61.8% |
| COc1ccc(CNC(=O)CN2CCN(c3ccccc3)CC2)cc1 | 3.65% |
| COc1ccc(NC(=O)CN2CCN(c3ccccc3C)CC2)cc1 | -41.2% |
| COc1ccc(CN(C)CC2CCCN(CCc3ccccc3C)C2)cc1O (centres unmarked) | -53.8% |
| Cc1c(C#N)c(NC(=O)CCl)n(Cc2cccs2)c1C | -11.4% |

| Structure (SMILES) | hERG current change (%, negative = inhibition) at 10uM |
| --- | --- |
| O=C(Cc1ccccc1)NCc1nc2ccccc2[nH]1 | -6.31% |
| CN(C)S(=O)(=O)N1CCCC(C(=O)c2ccc(-c3ccccc3)c(F)c2)C1 (centres unmarked) | 7.39% |
| Cc1cccc(C(=O)NCC(c2ccc(F)cc2)N2CCOCC2)c1 (centres unmarked) | -2.49% |
| CN(CC1CCN(CCc2cccc(C(F)(F)F)c2)CC1)C(=O)c1ccc(F)cc1F | -69.9% |
| CC(C)(CN1CCN(Cc2ccccc2)CC1)NS(=O)(=O)c1ccccc1 | -39.6% |
| CN1C(=O)CC(N2CCN(c3ccccn3)CC2)C1=O (centres unmarked) | 1.46% |
| COc1cc(OC)cc(C(=O)N2CCN(Cc3ccccc3[N+](=O)[O-])CC2)c1.O=C(O)C(=O)O | -46.5% |
| NNC(=O)c1cc2c(s1)-c1cc(Cl)ccc1SC2 | 10.3% |
| CCOC(=O)N1CCN(C(=O)/C=C/c2ccc(C(C)(C)C)cc2)CC1 | -26.1% |
| COc1cccc(N2CCN(C3CCCC(C)C3)CC2)c1 (centres unmarked) | -23.8% |
| Cc1cc(C)cc(C(=O)NC(CC(N)=O)c2ccc(NCC3CC3)c([N+](=O)[O-])c2)c1 (centres unmarked) | -30.4% |
| Cc1cccc2nc(CSc3nnc(N)s3)cn12 | -9.23% |
| Cc1ccc(NC(=S)Nc2c(C)n(C)n(-c3ccccc3)c2=O)cc1Cl | -22.7% |
| CCOc1cc(-c2nc3ccccc3s2)ccc1O | 4.57% |
| Cc1ccc(C(=O)C2=C(O)C(=O)N(CCCN3CCOCC3)C23C(=O)N(C)c2ccccc23)o1 (centres unmarked) | 27.9% |
| CSc1nc(N(C)C)c2ccccc2n1 | -19% |
| COc1ccc2[nH]c(=O)c(CN(C(C)=O)c3cccc(C)c3)cc2c1 | -8.64% |
| CCc1nnc(NC(=O)CSc2nnc(COc3ccccc3C)o2)s1 | 15.2% |
| CCC(C)NC(=O)C1CCN(CCCc2ccccc2)CC1.O=C(O)C(=O)O (centres unmarked) | -1.26% |
| COc1ccc(-c2csc(NC(C)c3nc4cc(C(=O)NCCCO)ccc4n3Cc3ccc(C)cc3)n2)cc1 (centres unmarked) | 9.34% |
| CCOC(=O)c1c(C)nc(-c2ccccc2)nc1N | 7.25% |
| Cl.NS(=O)(=O)c1ccc(CCNCc2cccs2)cc1 | 4.04% |
| COc1cccc(NC(=S)N(CCCN2CCCC(C)C2)Cc2cccs2)c1 (centres unmarked) | -67.4% |

| Structure (SMILES) | hERG current change (%, negative = inhibition) at 10uM |
| --- | --- |
| CCOc1ccc(N2C(=O)/C(=C/c3cccs3)N(CC(=O)OC)C2=S)cc1 | -28% |
| O=C(O)c1ccc2cc(-c3ccccc3)[nH]c2c1 | -30.8% |
| O=S(=O)(NCc1ccc2c(c1)OCO2)c1cccc(S(=O)(=O)N2CCOCC2)c1 | 10.6% |
| O=C(NCC1CCCO1)c1onc(CSc2cccc3ccccc23)c1C(=O)O (centres unmarked) | 14.4% |
| O=C(COC(=O)c1cccc(F)c1)NC(=O)NC1CCCC1 | 5.55% |
| c1ccc(N2CCN(Cc3ccnc4ccccc34)CC2)cc1 | -0.764% |
| Cc1cc(C)nc(NS(=O)(=O)c2ccc(N/C=C/C(=O)c3ccc(Cl)c(Cl)c3)cc2)n1 | 25.6% |
| Cc1nn(CCO)c2nc(-c3cccs3)cc(C(F)(F)F)c12 | 2.32% |
| COC(=O)c1sc2ccccc2c1NC(=O)c1ccc(S(=O)(=O)N2CCCCC2)cc1 | 11.2% |
| Cc1c(C(=O)NCc2ccccc2CN2CCCC2)oc2ccc(F)cc12 | -74% |
| CC(=O)Nc1ccc(S(=O)(=O)NCC(=O)OCC(=O)N2CCCc3ccccc32)cc1 | 4.4% |
| O=C(NCC1CCCO1)C1CCN(C2CCN(C3CCCCCC3)CC2)CC1 (centres unmarked) | 28.4% |
| O=C(Cn1nc(-c2ccc(N3CCOCC3)c([N+](=O)[O-])c2)c2ccccc2c1=O)N1CCCCC1 | -68.2% |
| CCOc1ccc(NC(=O)COc2nsnc2N2CCCCC2)cc1 | 21.6% |
| COc1ccc(-c2sc(Nc3ccccc3)n[n+]2-c2ccc(F)cc2)c(C)c1C.[Cl-] | -74.5% |
| COc1ccc(OCc2cc(C(=O)N3CCN(CC(=O)N(C)C)CC3)no2)c(Cl)c1 | -13.4% |
| Cc1ccc(C(=O)N2CCN(c3cccc(Cl)c3)CC2)cc1C | -13.4% |
| COC(=O)C1=C(C)NC(C)=C(C(=O)OC)C1c1ccccn1 | 5.81% |
| Cc1cc(Cl)cc(Cl)c1OCCN1CCCC1 | -55% |
| Clc1ccc(/C=N/N2CCCCC2)cc1 | 7.36% |
| COc1ccc(N2CCN(S(=O)(=O)CCNC(=O)C3CCCCC3)CC2)cc1 | 5.98% |
| O=C(Cc1ccccc1)N/N=C/c1ccccc1Cl | 2.14% |
| O=C(NCCN1CCN(c2ccccc2)CC1)c1cccn2c(=O)c3ccccc3nc12 | -63% |

| Structure (SMILES) | hERG current change (%, negative = inhibition) at 10uM |
| --- | --- |
| C/C=C(\C)CN1CCN(c2cccc(C)c2C)CC1 | -3.49% |
| CC(=O)N1CCN(C(=O)c2oc3ccccc3c2C)CC1 | 8.84% |
| O=C(CCCN1CCC(n2c(=O)[nH]c3ccccc32)CC1)c1ccc(F)cc1 | -73% |
| COc1ccc(S(=O)(=O)Nc2ccccc2-c2nc3ccccc3[nH]c2=O)cc1 | -9.79% |
| O=C(Nc1ccc(S(=O)(=O)N2CCCC2)cc1)c1ccc2c(=O)n3c(nc2c1)CCCCC3 | 9.23% |
| O=C(O)C1CC1(c1ccccc1)c1ccccc1 (centres unmarked) | 17.7% |
| COC(=O)CSc1nc(N)c(C#N)c(C(C)C)c1C#N | -8.45% |
| Cc1c(CCOC(=O)c2ccccc2)sc[n+]1CC(=O)c1ccc(Br)cc1.[Br-] | -77% |
| CN(C)CCNc1c2c(c(C#N)c3nc4ccccc4n13)CCCC2 | -23.5% |
| COCCn1c(SCC(=O)Nc2cccnc2Cl)nc2cc(Cl)ccc2c1=O | -29.6% |
| O=c1c2cc(NC(=S)NC3CC3)ccc2nc2n1CCCCC2 | 0.786% |
| COc1ccc(S(=O)(=O)N2CCN(C(=O)NC3CCCCC3)CC2)cc1OC | -17.7% |
| Cc1cccc(C(=O)O/N=C2/CC3CCC2(C)C3(C)C)c1 (centres unmarked) | -11% |
| CC1CCN(c2nc3ccc(C(=O)NCCCN4CCCCC4)cc3s2)CC1 | -50% |
| Cc1ccc(-c2csc(N3CCN(CCCn4c(-c5ccncc5)nc5ccccc54)CC3)n2)cc1 | -32.4% |
| CCOC(=O)N1CCN(C(=O)C2CCN(C(=O)c3ccc(C(C)(C)C)cc3)CC2)CC1 | -31% |
| COCCNC(=O)[C@H](CSCc1ccccc1)N1Cc2ccccc2C1=O | -42.6% |
| CCN(CC)C(=O)C1CCCN(C/C=C/c2ccccc2[N+](=O)[O-])C1 (centres unmarked) | -33% |
| CCCCN1C[C@H](C)[C@@H](CC(=O)NCc2ccccc2)C1=O | -10.5% |
| O=C(c1ccc(Cl)cc1)C1CCCN(Cc2ccc3ncccc3c2)C1 (centres unmarked) | -64.3% |
